From the supplement of paper PMC7393113
± gives the standard deviation of the averaged measurements.

System: iBMDM (immortalised mouse bone-marrow-derived macrophages), LPS-stimulated
Test: mitochondrial superoxide (MitoSOX fluorescence) fold increase over unstimulated control; higher = more LPS-induced mitochondrial ROS (less inhibition)
Conditions: inhibitor concentration: 500 nM, LPS: 100 ng/ml
Outline: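 Mitochondrial superoxide was expressed as fold induction over untreated macrophages. Immortalised mouse bone-marrow-derived macrophages were pretreated with kinase inhibitors (500 nM) for 30 min, loaded with 1 μM MitoSox for 10 min and stimulated with LPS (100 ng/ml). MitoSox fluorescence (excitation 510 nm, emission 580 nm) was read hourly over 4 h, and the three replicates were averaged.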

Structure (SMILES) | mitochondrial superoxide (time after LPS: 1 h) | mitochondrial superoxide (time after LPS: 2 h) | mitochondrial superoxide (time after LPS: 4 h)
COC[C@H]1OC(=O)c2coc3c2[C@@]1(C)C1=C(C3=O)[C@@H]2CCC(=O)[C@@]2(C)C[C@H]1OC(C)=O [Wortmannin] | 1.4 ± 0.084 | 1.45 ± 0.05 | 1.78 ± 0.079
Cc1ccccc1-n1c(Cn2ncc3c(N)ncnc32)nc2cccc(C)c2c1=O | 1.14 ± 0.012 | 1.25 ± 0.041 | 1.32 ± 0.04
CC(C)(C)c1cc(C=C(C#N)C#N)cc(C(C)(C)C)c1O [Tyrphostin 9] | 1.17 ± 0.033 | 1.21 ± 0.041 | 1.275 ± 0.0071
N#CC(C#N)=Cc1ccc(O)c(O)c1 | 1.364 ± 0.013 | 1.45 ± 0.055 | 1.666 ± 0.0094
O=c1[nH]c2ccc(Cl)cc2c(N[C@@H]2CN3CCC2CC3)c1-c1nc2ccccc2[nH]1 | 1.2 ± 0.013 | 1.4 ± 0.045 | 1.68 ± 0.044
Cn1cc(C2=C(c3cn(C4CCN(Cc5ccccn5)CC4)c4ccccc34)C(=O)NC2=O)c2ccccc21 | 1.7 ± 0.15 | 1.76 ± 0.18 | 1.92 ± 0.14
CCN1CCN(C(=O)Cc2ccc(Nc3ncc(F)c(Nc4ccc(C(=O)Nc5ccccc5Cl)cc4)n3)cc2)CC1 [Aurora A Inhibitor I] | 1.17 ± 0.065 | 1.24 ± 0.014 | 1.32 ± 0.049
CC(C)(C)c1cc(C=C(C#N)C#N)cc(Br)c1O | 1.12 ± 0.029 | 1.16 ± 0.069 | 1.11 ± 0.063
